The record followed here is PubChem BioAssay (NCATS).

SMILES strings stand for the structures. Results filed as inconclusive are left out. The source made the active and inactive calls. Unless noted, calls follow the shape of the dose curve; as a rule, active = well fitted curve in the direction sought with a large enough effect; inconclusive = small, poorly fitted or top-dose-only effect, or another doubt; inactive = no such curve, though single readings can be large; an effect the other way counts as inactive or inconclusive.

Assay [1] deals with Beta-2 adrenergic receptor (Homo sapiens) (UniProt P07550). In words: qHTS validation assay of beta-arrestin-biased ligands of beta2-adrenergic receptor (AID 485366). Also: 0% is about no effect. The method in brief: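 Agonist activity is measured as luciferase luminescence downstream of beta-arrestin recruitment to recombinant beta2-AR in Tango cells. Exposure lasts 18 hr at 37 degrees C, and curves are categorized by r2, response size and activity.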

Assay [2] deals with ATP-dependent 6-phosphofructokinase (Trypanosoma brucei brucei) (UniProt O15648). In words: qHTS Validation Assay to Find Inhibitors of T. brucei phosphofructokinase (AID 485368). The method in brief:
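Inhibition derived from concentration-response curves of luminescence, ranked by r2, response size and curve class; the underlying reaction used 1.25 nM PFK, 0.1 mM ATP and 0.5 mM F6P, 45 min, room temperature.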

The target in assay [3] is Thioredoxin reductase 1, cytoplasmic (Rattus norvegicus) (UniProt O89049). In words: qHTS Assay for Substrates of Mammalian Selenoprotein Thioredoxin Reductase 1 (TrxR1) (AID 488772).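 Also: series mostly up to about 57 µM; 0% is about no effect; a drop in NADPH fluorescence below the no-compound background marks a TrxR1 substrate.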 The method in brief: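 In this dual-purpose format, potential substrates are identified from the first fluorescence read after selenite addition, not from the 8-minute delta. Rat enzyme is preincubated with NADPH and then with compound at ~22 deg C.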

Assay [4] shares this target. In words: qHTS Assay for Inhibitors of Mammalian Selenoprotein Thioredoxin Reductase 1 (TrxR1) (AID 488773).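 Also: drop in NADPH fluorescence over an 8 min run after selenite addition; series mostly up to about 57 µM; % is scaled to controls: 0 for no effect and ±100 for the full control effect; nearly all actives have a fitted effect of over 40% in size.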 As to conditions: Potency: inhibition. The method in brief:
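Inhibition is scored from the loss of NADPH fluorescence between first and last reads of an 8-min kinetic run. Selenite (400 uM) was the substrate, added after 15 min compound preincubation at room temperature.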

The target of assay [5] is Flap endonuclease 1 (Homo sapiens) (UniProt P39748). In words: qHTS Validation Assay for the Inhibitors of Human Flap endonuclease 1 (FEN1) (AID 488816). Also: % is scaled to controls: 0 for no effect and ±100 for the full control effect. Put shortly: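 Enzyme reagent 10 nM; cpds pinned; 15 min RT preinc.; substrate 50 nM final; reads t=0 and 15 min; no-enzyme buffer wells as neg. control; normalized data, 4-parameter Hill fit.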
Sequence of Flap endonuclease 1 (Homo sapiens) (P39748 whole entry, looked up): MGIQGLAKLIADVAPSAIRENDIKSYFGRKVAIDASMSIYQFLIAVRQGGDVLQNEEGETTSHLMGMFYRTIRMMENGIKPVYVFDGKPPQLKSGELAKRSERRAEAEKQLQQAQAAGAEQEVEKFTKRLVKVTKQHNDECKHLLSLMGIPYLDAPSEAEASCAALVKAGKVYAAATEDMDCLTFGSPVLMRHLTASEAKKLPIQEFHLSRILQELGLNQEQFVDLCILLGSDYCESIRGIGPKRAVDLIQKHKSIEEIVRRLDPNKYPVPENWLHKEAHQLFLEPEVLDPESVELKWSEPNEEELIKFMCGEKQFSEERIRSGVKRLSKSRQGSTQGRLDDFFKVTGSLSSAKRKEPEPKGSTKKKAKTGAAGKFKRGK
Assay [6] addresses M-phase phosphoprotein 8 (Homo sapiens) (UniProt Q99549). In words: qHTS Validation Assay for Inhibitors for MPP8 Chromodomain Interactions with Methylated Histone Tails (AID 488949). Also: top concentration of the series differs between compounds; % is scaled to controls: 0 for no effect and ±100 for the full control effect; nearly all actives have a fitted effect of over 55% in size. The method in brief: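 MPP8 (50 nM) was preincubated with biotinylated H3(1-18)K9me3 peptide (50 nM) in PBS pH 7.4, 0.01% Tween-20 for 30 min at room temperature, then with compounds for 30 min; binding was detected by AlphaScreen.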

For assay [7], the target named is Chromobox protein homolog 1 (Homo sapiens) (UniProt P83916). In words: qHTS Validation Assay for Inhibitors of HP1-beta Chromodomain Interactions with Methylated Histone Tails (AID 488953). Also: nearly all actives have a fitted effect of over 50% in size. Also: potency is read from the fitted curve at half-maximal effect. Put shortly:
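Compounds pinned into a preassembled complex of HP1-beta and trimethyl-K9 histone H3(1-18) biotin peptide (50 nM each; PBS pH 7.4, 0.01% Tween-20). After 30 min, bead-based AlphaScreen detection followed.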

Assay [8] deals with Methanococcus maripaludis chaperonin (MmCpn) (UniProt Q6LX38). In words: High-Throughput Screening for Modulators of Cytosolic Chaperonin Activity: MmCpn Primary Screen (AID 488978).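 Also: 50 nM MmCpn enzyme hydrolysing 30 µM ATP at 37 °C; 0% is about no effect.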 Put shortly:
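MmCpn (50 nM final) was preincubated with compound 5 min at RT, then 30 uM ATP (final) was added and the reaction ran 10 min at 37C. ADP produced was detected by Transcreener HTRF (ex 320 nm; em 590/665 nm).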

For assay [9], the target named is D(1A) dopamine receptor (Homo sapiens) (UniProt P21728). In words: HTS Assay for Allosteric Agonists of the Human D1 Dopamine Receptor: Primary Screen for Potentiators (AID 488982). Also: 0% is about no effect. Put shortly: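 Tetracycline-induced HEK293 Trex D1 cells with forced coupling to calcium, loaded with no-wash calcium dye; kinetic fluorescence read 180 s after compound addition for agonism, then a further 180 s after an EC20 dopamine challenge for potentiation.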

Assay [10] shares this target. In words: HTS Assay for Allosteric Agonists of the Human D1 Dopamine Receptor: Primary Screen for Antagonists (AID 488983).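 Also: calcium flux response to an EC80 dopamine challenge measured with no-wash dye; % is scaled to controls: 0 for no effect and ±100 for the full control effect; nearly all actives have a fitted effect of over 65% in size.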 Put shortly: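 In this primary screen, compounds are applied to calcium-dye-loaded HEK293 T-REx cells with force-coupled D1 expression induced overnight at 30 C. An EC80 of dopamine follows the 180 s compound phase, and calcium is monitored for a further 180 s.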

The nature of assay [11]: Validation screen for small molecules that induce genotoxicity in human embryonic kidney (HEK293T) cells expressing luciferase-tagged ELG1 (AID 493106). Also: 0% is about no effect. The method in brief: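 In this validation screen, increased ELG1-luciferase signal flags compounds causing genetic stress. HEK293T reporter cells are treated 16 hr (37 °C, 5% CO2), developed with ONE-Glo for 30 min at room temperature, and imaged on a CCD-based reader.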

Assay [12] has as its target ATPase family AAA domain-containing protein 5 (Homo sapiens) (UniProt Q96QE3). In words: Validation screen for small molecules that inhibit ELG1-dependent DNA repair in human embryonic kidney (HEK293T) cells expressing luciferase-tagged ELG1 (AID 493107).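 Also: cells co-treated with the DNA-damaging agent 5-fluorouridine alongside compound; series mostly up to about 46 µM; % is scaled to controls: 0 for no effect and ±100 for the full control effect; inhibitors lower the ELG1-luciferase luminescence signal; nearly all actives have a fitted effect of over 70% in size.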 The method in brief: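 Compounds reducing 5-fluorouridine-driven ELG1-luciferase signal in HEK293T cells were scored; exposure lasted 16 hr at 37 °C with luminescence detected via ONE-Glo.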

The target in assay [13] is Thyrotropin-releasing hormone receptor (Homo sapiens) (UniProt P34981). In words: qHTS for Small Molecule Agonists and Allosteric Enhancers of Human TRH Receptor: Validation Screen for Agonists (AID 493127;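 active = calcium activation more than 3 SD above the typical response in the agonist read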;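 also: intracellular calcium rise by fluo-8 fluorescence before TRH EC20 addition; 0% is about no effect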). As to conditions: TRH receptor agonist cell assay; at 2 µM; stronger effect = higher value. Put shortly: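 Kinetic fluorescence assay of agonist-induced calcium release: overnight-plated TRHR cells, room-temperature fluo-8 loading, baseline then compound addition with per-second reads.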
Sequence of Thyrotropin-releasing hormone receptor (Homo sapiens) (P34981 whole entry, looked up): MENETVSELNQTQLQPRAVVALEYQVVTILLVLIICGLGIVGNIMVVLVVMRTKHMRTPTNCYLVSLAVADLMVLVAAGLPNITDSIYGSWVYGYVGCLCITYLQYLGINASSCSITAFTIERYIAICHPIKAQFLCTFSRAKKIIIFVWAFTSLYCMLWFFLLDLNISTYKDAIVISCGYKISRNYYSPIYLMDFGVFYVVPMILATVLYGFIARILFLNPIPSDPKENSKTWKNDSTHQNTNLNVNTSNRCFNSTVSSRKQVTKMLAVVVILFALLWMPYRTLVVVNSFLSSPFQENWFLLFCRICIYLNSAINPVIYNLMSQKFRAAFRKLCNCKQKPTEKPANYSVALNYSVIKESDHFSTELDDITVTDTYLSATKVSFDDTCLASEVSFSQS

Assay [14] in a line: qHTS for Inhibitors of Cell Surface uPA Generation: Validation Assay (AID 493164).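 Also: RAW 264.7 macrophage cells exposed to compound for 18 h; 0% is about no effect.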 Put shortly:
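Compounds are titrated over seven points (2.45 nM–38.3 uM final) onto pre-plated RAW 264.7 cells and incubated for 18 h. Retained intracellular ATP, measured with ATP-Lite, indicates blocked lethal factor entry.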

Assay [15] has as its target ATP-dependent 6-phosphofructokinase (Trypanosoma brucei brucei) (UniProt O15648). In words: qHTS Assay to Find Inhibitors of T. brucei phosphofructokinase: hit validation (AID 492961).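 Also: luminescence reports ADP formed as PFK phosphorylates fructose-6-phosphate with ATP; series mostly up to about 51 µM; % is scaled to controls: 0 for no effect and ±100 for the full control effect.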 Put shortly: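 Inhibition of parasite PFK is measured as reduced ADP formation, quantified via luciferase after ATP depletion. Assay used 0.1 mM ATP, 0.5 mM F6P, 1.25 nM enzyme, 45 min incubation.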

The nature of assay [16]: Quantitative high throughput screen for delayed death inhibitors of the malarial parasite plastid, 48 hour incubation (AID 488752). Also: nearly all actives have a fitted effect of over 65% in size. Also: potency is read from the fitted curve at half-maximal effect. Put shortly:
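Cultures: infected erythrocytes at final 2% hematocrit and 0.1% parasitemia in Albumax-supplemented RPMI. Parasites express integrated firefly luciferase. Incubation with compound lasts 48 h before luminescent detection of remaining reporter activity.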

For assay [17], the target named is Thyrotropin receptor (Homo sapiens) (UniProt P16473). In words: qHTS Assay for Antagonists of the Thyroid Stimulating Hormone Receptor (AID 488980). Also: series mostly up to about 58 µM; 0% is about no effect. Put shortly:
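HEK293 cells transfected with human TSHR, suspended in HEPES-buffered HBSS with 70 uM RO 20-1724, were treated with compounds plus TSH at EC80 (4 nM final). cAMP was measured by competitive HTRF (cryptate anti-cAMP antibody, cAMP-d2 acceptor).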

Assay [18] can be described thus: Nrf2 qHTS screen for inhibitors: Validation (AID 493153; active = well fitted inhibition curve with a large enough effect in the main read-out, with a control signal flat, not every such curve was filed as active; also: potency is read from the fitted curve at half-maximal effect). Conditions: Potency: luciferase luminescence; viability change: measured here: cytotoxicity max response. Put shortly: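 In this counterscreened reporter format, each well gives two signals: CellTiter-Fluor fluorescence for cytotoxicity and ARE-luciferase luminescence for Nrf2 function. A549 ARE_Fluc cells in 5% FBS OPTI-MEM were exposed to compound titrations for 18-24 h.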

Sequence of Chromobox protein homolog 1 (Homo sapiens) (P83916 whole entry, looked up): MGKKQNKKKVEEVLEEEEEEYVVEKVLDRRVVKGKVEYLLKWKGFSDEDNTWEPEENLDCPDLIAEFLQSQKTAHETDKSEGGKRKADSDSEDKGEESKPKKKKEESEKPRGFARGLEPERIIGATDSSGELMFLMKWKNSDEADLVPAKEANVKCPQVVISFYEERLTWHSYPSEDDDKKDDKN
Sequence of ATP-dependent 6-phosphofructokinase (Trypanosoma brucei brucei) (O15648 whole entry, looked up): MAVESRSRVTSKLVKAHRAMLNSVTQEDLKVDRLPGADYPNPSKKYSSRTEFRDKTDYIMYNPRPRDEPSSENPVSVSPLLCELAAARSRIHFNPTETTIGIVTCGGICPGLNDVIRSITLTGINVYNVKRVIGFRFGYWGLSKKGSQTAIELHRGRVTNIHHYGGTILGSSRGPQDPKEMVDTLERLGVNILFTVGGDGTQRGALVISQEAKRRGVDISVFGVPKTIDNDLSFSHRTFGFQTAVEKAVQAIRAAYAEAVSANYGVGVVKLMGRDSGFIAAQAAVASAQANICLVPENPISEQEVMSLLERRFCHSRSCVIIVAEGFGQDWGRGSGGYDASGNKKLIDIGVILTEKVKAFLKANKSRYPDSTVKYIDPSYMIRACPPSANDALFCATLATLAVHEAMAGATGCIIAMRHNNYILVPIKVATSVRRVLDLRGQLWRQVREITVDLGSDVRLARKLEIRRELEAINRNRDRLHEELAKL
Sequence of M-phase phosphoprotein 8 (Homo sapiens) (Q99549 whole entry, looked up): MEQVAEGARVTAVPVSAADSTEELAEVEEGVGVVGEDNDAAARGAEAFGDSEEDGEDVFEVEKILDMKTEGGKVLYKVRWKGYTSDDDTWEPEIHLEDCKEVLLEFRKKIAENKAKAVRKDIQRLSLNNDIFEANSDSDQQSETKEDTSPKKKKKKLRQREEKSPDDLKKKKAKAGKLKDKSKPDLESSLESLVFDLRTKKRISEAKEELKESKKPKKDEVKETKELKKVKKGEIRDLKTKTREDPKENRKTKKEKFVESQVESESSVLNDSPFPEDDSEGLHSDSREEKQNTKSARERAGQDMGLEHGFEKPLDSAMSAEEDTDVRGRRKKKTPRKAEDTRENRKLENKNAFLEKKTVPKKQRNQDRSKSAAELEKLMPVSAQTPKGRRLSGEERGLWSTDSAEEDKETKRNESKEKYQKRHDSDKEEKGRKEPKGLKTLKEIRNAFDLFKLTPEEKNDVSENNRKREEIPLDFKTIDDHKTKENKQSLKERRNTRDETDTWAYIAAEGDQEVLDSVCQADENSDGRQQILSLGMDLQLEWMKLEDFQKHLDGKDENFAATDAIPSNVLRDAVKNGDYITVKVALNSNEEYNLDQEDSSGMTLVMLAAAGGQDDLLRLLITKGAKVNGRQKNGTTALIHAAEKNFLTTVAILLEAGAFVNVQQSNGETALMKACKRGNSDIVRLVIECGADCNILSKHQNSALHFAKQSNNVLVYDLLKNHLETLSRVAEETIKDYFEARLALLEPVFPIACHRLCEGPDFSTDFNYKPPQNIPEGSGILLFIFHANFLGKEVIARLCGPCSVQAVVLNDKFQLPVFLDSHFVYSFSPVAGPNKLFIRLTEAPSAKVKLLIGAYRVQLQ
Sequence of ATPase family AAA domain-containing protein 5 (Homo sapiens) (Q96QE3 whole entry, looked up, the tested form may be a part): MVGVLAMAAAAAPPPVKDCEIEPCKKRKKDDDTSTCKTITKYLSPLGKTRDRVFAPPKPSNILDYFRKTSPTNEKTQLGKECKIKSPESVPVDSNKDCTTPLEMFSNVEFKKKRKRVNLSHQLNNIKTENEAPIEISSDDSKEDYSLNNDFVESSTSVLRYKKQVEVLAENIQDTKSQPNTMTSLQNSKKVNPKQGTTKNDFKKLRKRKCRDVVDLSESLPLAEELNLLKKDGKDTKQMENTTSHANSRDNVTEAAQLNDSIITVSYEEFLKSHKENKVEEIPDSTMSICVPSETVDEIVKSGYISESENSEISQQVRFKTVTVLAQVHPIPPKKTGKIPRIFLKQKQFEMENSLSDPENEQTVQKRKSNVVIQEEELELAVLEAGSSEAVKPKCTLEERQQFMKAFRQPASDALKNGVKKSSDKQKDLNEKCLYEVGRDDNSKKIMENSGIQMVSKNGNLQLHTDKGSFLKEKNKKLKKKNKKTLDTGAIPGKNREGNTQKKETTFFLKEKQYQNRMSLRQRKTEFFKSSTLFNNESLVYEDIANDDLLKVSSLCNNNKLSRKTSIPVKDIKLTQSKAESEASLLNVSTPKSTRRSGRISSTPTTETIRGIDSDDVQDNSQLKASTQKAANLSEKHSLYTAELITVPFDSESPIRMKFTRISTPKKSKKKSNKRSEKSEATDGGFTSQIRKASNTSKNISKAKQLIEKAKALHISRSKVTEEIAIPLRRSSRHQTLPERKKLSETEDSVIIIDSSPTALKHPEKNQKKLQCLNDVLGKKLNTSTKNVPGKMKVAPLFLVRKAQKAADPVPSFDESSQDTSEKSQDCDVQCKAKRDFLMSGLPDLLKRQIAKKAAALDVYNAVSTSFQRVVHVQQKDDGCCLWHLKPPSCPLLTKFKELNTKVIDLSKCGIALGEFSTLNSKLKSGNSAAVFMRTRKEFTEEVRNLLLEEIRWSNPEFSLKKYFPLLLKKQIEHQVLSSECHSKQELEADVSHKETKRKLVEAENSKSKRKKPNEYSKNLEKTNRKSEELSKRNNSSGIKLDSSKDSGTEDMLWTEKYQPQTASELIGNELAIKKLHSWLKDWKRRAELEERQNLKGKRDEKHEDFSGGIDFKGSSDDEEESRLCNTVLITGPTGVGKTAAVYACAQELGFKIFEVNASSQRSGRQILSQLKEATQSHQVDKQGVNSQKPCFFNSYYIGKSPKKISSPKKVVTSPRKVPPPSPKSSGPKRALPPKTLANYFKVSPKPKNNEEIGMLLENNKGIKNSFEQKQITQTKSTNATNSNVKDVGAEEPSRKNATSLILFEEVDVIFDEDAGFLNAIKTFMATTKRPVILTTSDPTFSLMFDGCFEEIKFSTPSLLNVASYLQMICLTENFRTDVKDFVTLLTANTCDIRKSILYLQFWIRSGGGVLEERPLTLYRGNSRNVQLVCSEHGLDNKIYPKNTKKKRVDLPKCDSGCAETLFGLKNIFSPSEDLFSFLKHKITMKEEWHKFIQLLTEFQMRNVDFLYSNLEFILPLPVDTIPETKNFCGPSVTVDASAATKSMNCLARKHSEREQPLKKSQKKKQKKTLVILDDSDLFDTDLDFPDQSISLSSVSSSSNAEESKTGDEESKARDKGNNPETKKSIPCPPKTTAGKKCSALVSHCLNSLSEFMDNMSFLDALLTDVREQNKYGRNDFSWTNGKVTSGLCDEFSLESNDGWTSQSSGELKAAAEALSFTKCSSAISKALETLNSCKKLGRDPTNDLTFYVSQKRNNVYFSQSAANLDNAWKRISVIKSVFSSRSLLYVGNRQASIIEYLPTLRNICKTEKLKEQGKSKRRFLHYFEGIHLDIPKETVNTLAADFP
Sequence of Methanococcus maripaludis chaperonin (MmCpn) (Q6LX38 1-543): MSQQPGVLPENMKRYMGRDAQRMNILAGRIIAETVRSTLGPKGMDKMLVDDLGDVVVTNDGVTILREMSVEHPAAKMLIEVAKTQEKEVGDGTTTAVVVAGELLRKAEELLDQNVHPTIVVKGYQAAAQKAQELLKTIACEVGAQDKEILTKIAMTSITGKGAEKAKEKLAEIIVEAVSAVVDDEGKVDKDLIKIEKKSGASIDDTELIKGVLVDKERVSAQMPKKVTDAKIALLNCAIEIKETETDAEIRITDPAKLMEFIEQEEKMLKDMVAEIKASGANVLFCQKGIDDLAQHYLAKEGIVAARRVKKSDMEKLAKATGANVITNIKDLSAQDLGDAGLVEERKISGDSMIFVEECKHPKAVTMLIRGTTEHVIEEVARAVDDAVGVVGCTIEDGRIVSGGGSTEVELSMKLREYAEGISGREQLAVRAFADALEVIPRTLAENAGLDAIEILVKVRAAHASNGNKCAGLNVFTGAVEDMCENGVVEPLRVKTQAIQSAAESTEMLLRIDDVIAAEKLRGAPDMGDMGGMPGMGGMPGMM

In the case of `C[C@]12CC[C@@H]3c4ccc(O)cc4CC[C@H]3[C@@H]1CCC2=O`, the outcome in assay [1], in [3], in assay [9], in assay [12] and in [14] was inactive. The Potency result in assay [2], in assay [4], in assay [5], in [6], in [7] and in [8] was “inactive” in each case. The Potency entry in assay [10] and in assay [11] was “inactive” in each case. Besides, the activation in assay [13] was 0.812% (inactive).

For the compound `COCCOC(=O)C1=C(C)NC(C)=C(C(=O)OC/C=C/c2ccccc2)C1c1cccc([N+](=O)[O-])c1` (stereo unspecified), the compound was called inactive in [1], in assay [3], in assay [9] and in assay [14]. Further, the Potency entry in assay [2], in assay [4], in [5], in assay [6], in [8] and in assay [10] was “inactive” in each case. For the same compound, the Potency entry in [15] and in assay [11] was “inactive” each time.

For `CN(C)CC[C@@H](c1ccc(Cl)cc1)c1ccccn1`, the result in assay [1], in assay [3], in assay [17], in assay [9], in assay [12] and in assay [14] was inactive. Moreover, the Potency result in assay [16], in assay [4], in [5], in [6], in assay [7] and in [8] was “inactive” throughout. The Potency entry in assay [10], in assay [11] and in assay [18] was “inactive” in each case. In assay [13], the activation was 1.56% (inactive). Moreover, the viability change in assay [18] was 8.9%.

On to `C[C@]12C[C@H](O)[C@H]3[C@@H](CCC4=CC(=O)CC[C@@]43C)[C@@H]1CC[C@@H]2C(=O)CO`, for which the compound was called inactive in assay [1], in assay [3], in assay [9], in assay [12] and in assay [14]. Moreover, the Potency result in assay [2], in [4], in assay [5], in assay [6], in [7] and in assay [8] was “inactive” in each case. Moreover, the Potency result in [10], in [15] and in [11] was “inactive” throughout. Also, the Potency in assay [18] is 6.51 µM (active). For the same compound, the viability change in assay [18] was -3.09%.

For `CN(C)CCOC(C)(c1ccccc1)c1ccccn1` (stereo unspecified), the call in [1], in assay [3], in assay [17], in [9], in assay [12] and in assay [14] was inactive. The Potency entry in assay [2], in assay [16], in assay [4], in [5], in assay [6] and in [7] was “inactive” throughout. For the same compound, the Potency entry in assay [8], in [10], in assay [11] and in assay [18] was “inactive” throughout. Moreover, the viability change in assay [18] is -4.35%.

As to `CC(CN(C)C)CN1c2ccccc2CCc2ccccc21` (stereo unspecified), the compound was called inactive in assay [1], in assay [3], in [17], in assay [9], in [12] and in assay [14]. Moreover, the Potency result in [2], in assay [4], in assay [5], in assay [6], in [8] and in assay [11] was “inactive” throughout. For the same compound, the Potency in assay [7] is 28.2 µM (active). For the same compound, the activation in assay [13] is 6.88% (inactive).

As to `CC[C@H]1CN2CCc3cc(OC)c(OC)cc3[C@@H]2C[C@@H]1C[C@H]1NCCc2cc(OC)c(OC)cc21`, the outcome in assay [1], in [3], in [9] and in assay [14] was inactive. Also, the Potency result in assay [2], in assay [4], in assay [6], in [7], in assay [8] and in assay [10] was “inactive” each time. Moreover, the Potency in [16] is 0.117 µM (active).
